# Reference: PubChem BioAssay
# Calls of active or inactive are those of the source. Unless noted, how the calls were made is not given here.
# Legend:
# [1] = anti-His antibody binders, primary screen, artefact control for SMM control protein annotation, biochemical, small-molecule microarray, 635 nm fluorescence (AID 1128); details: anti-His Alexa647 antibody binding, higher = more signal;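 further: score merges feature fluorescence with signal-to-noise for each printed compound spot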
# [2] = system: Human papillomavirus type 1a E7 protein (residues 1-88); assay: HPV1a E7 small-molecule binders, primary screen, biochemical, small-molecule microarray, residues 1-88, 635 nm (AID 1129); details: small-molecule microarray binding, fluorescence 635 nm; higher = more signal
# [3] = biological target: Focal adhesion kinase 1 (Homo sapiens) (UniProt Q05397); assay: small-molecule microarray binders of FAK, primary screen, biochemical, 635/667 nm fluorescence, BSA, DTT (AID 1130); details: PTK2 binding, 635 nm fluorescence, higher = more signal;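 further: composite of spot emission at 667 nm and signal to noise over triplicate slides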
# Chain of Focal adhesion kinase 1 (Homo sapiens) (Q05397 whole entry, looked up): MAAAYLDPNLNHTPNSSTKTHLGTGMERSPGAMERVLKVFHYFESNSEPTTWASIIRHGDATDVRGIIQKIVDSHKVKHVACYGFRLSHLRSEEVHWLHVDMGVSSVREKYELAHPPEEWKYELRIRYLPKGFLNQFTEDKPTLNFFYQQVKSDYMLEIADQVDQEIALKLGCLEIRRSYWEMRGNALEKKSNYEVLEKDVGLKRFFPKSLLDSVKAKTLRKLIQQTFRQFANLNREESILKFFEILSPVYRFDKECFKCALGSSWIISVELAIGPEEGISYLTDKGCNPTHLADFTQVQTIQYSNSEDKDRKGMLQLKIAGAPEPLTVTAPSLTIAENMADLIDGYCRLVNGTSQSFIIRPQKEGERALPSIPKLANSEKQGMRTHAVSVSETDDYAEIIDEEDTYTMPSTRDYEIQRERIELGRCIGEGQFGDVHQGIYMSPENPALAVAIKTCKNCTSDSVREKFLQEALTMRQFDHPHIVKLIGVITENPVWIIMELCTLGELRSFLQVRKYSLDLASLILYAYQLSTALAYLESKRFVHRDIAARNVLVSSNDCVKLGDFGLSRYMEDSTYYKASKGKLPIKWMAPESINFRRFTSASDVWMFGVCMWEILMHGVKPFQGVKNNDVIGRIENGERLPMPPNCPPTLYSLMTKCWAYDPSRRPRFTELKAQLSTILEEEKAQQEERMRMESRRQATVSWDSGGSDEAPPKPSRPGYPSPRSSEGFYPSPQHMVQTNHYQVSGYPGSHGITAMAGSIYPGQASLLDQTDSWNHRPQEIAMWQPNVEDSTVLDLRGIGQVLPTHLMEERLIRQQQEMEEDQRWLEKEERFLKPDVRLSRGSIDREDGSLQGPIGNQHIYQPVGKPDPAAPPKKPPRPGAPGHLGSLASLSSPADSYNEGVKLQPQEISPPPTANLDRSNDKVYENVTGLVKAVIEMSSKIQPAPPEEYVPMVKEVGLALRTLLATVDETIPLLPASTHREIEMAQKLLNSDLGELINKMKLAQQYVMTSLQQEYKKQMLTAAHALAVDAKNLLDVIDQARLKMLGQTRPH
# [4] = system: Fibrinogen (Alexa647-labelled); assay: fibrinogen binders on compound microarrays, profiling panel, artefact control for SMM control-protein annotation, biochemical, small-molecule microarray, 635/667 nm fluorescence (AID 1131); details: fibrinogen-A647 binding fluorescence, higher = more signal;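 further: z-score merges 667 nm fluorescence with per-spot signal-to-noise over triplicate slides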
# [5] = biological target: Follistatin (Homo sapiens) (UniProt P19883); assay: follistatin binders on small-molecule microarrays, primary screen, biochemical, small-molecule microarray, 635/667 nm fluorescence (AID 1132); details: FST binding, 635 nm fluorescence, higher = more signal
# Chain of Follistatin (Homo sapiens) (P19883 whole entry, looked up): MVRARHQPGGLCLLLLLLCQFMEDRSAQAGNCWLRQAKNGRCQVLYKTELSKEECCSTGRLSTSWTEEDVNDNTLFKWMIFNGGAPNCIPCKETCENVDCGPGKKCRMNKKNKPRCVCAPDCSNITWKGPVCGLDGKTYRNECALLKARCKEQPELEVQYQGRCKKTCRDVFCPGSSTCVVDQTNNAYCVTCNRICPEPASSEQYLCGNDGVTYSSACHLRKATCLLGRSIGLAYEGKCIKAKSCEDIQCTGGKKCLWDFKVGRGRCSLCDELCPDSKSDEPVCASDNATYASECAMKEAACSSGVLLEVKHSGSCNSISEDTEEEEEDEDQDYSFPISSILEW
# [6] = biological target: Fibroblast growth factor 2 (Homo sapiens) (UniProt P09038); assay: FGF2 binders on small-molecule microarrays, primary screen, biochemical, small-molecule microarray, 635/667 nm fluorescence (AID 1133); details: small-molecule microarray binding, FGF2, fluorescence 635/667; higher = more signal
# Chain of Fibroblast growth factor 2 (Homo sapiens) (P09038 whole entry, looked up): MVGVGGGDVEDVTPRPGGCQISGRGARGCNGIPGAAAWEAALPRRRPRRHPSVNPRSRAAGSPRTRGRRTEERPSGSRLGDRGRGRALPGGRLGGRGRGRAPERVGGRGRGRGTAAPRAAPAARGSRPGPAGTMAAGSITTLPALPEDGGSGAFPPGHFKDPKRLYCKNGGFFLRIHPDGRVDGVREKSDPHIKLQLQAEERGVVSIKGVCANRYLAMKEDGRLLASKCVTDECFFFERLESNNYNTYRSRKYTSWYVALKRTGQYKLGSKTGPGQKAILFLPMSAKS
# [7] = mitochondrial membrane potential change in A549 cells, profiling panel, cell-based, JC-1 fluorescence, basal, 24 h, 100 nL (AID 1138); details: higher = more signal;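 further: A549 lung adenocarcinoma cells under basal conditions with no added stimulus; test concentration not given here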
# Lefty1 = Lefty1 binders on small-molecule microarrays, primary screen, biochemical, small-molecule microarray, 635/667 nm fluorescence (AID 1139); details: small-molecule microarray binding, fluorescence 635/667; higher = more signal
# [8] = system: wheat germ agglutinin (Triticum aestivum), Alexa647-labelled; assay: wheat germ agglutinin binders on compound microarrays, profiling panel, artefact control for SMM control-protein annotation, biochemical, small-molecule microarray, 635/667 nm fluorescence (AID 1140); details: WGA-A647 binding, 635 nm fluorescence, higher = more signal;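 further: score merges 667 nm feature emission with signal to noise over triplicate slides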
# [9] = biological target: Luciferin 4-monooxygenase (Photinus pyralis) (UniProt P08659); assay: firefly luciferase enzyme inhibitors, primary screen, biochemical, luminescence, purified enzyme, 2006 set (AID 1141); details: SteadyGlo luminescence, 30 min, higher = more signal, called active from +8 up or from −8 down;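 further: cell-free assay with purified firefly luciferase at 100 ng per well in PBS; test concentration not given here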
# Chain of Luciferin 4-monooxygenase (Photinus pyralis) (P08659 whole entry, looked up): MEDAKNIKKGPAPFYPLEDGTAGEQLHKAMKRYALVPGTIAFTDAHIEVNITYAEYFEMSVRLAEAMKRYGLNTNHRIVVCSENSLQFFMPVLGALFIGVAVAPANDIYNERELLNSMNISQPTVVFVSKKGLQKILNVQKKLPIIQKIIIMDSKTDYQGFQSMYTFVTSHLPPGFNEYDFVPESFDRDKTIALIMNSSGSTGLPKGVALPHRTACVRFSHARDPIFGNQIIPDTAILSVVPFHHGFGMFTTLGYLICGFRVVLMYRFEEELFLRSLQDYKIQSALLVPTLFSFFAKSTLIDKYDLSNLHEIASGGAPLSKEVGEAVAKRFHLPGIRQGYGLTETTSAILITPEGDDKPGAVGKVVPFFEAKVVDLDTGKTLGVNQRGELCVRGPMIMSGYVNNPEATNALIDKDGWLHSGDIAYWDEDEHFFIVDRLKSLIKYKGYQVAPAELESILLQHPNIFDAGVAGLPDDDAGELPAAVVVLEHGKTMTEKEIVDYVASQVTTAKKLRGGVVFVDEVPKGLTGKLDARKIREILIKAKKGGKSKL
# [10] = system: Wnt5a (protein binding on small-molecule microarray); assay: Wnt5a binders on small-molecule microarray, primary screen, biophysical, 635/667 nm fluorescence (AID 1142); details: 635 nm fluorescence, higher = more signal;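 further: fluorescence read at 667 nm with signal to noise per printed feature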
# [11] = cell viability in Huh7 cells, primary screen, cytotoxicity control for HCV replication inhibitor project, CellTiter-Glo luminescence, basal, 48 h (AID 1143); details: Huh7 HCV replicon, higher = more signal, called active from +8 up or from −8 down;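 further: Huh7 hepatoma cells carrying a hepatitis C replication reporter with no stimulus; test concentration not given here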
# [12] = P. aeruginosa biofilm formation inhibitors, primary screen, PAO1 strain, BacTiter-Glo luminescence, LB-PBS (AID 1144); details: 12 h, higher = more signal
# [13] = CREB reporter modulators without forskolin, primary screen, cell-based, PC12, CRE-LacZ reporter, unstimulated (AID 1145); details: no forskolin, luminescence, 4.5 h, higher = more signal, called active from +8 up or from −8 down
# [14] = CREB reporter modulators under forskolin, primary screen, cell-based, PC12, CRE-LacZ reporter, forskolin-stimulated (AID 1146); details: luminescence, 4.5 h, higher = more signal, called active from +8 up or from −8 down;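 further: PC12 cells with 6xCRE LacZ reporter stimulated by forskolin 10 µM; beta-galactosidase reporter signal reflecting CREB driven transcription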
# [15] = biological target: Streptavidin (Streptomyces avidinii) (UniProt P22629); assay: streptavidin binders on small-molecule microarray, primary screen, artefact control for SMM compound annotation, biophysical, 635/667 nm fluorescence (AID 1147); details: streptavidin binding, higher = more signal;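 further: signal reflects streptavidin binding to arrayed compounds as a control protein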
# Chain of Streptavidin (Streptomyces avidinii) (P22629 whole entry, looked up): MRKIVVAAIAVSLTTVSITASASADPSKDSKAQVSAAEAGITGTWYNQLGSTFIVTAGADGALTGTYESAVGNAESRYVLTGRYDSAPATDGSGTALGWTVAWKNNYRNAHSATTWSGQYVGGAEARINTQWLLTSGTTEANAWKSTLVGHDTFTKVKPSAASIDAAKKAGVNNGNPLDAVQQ
# [16] = small-molecule binders of probe aInhba, primary screen, biochemical, small-molecule microarray, 635/667 nm fluorescence (AID 1148); details: higher = more signal;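 further: score merges 667nm spot fluorescence with signal-to-noise for antibody binding to printed compounds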
# Torsin-1A (Homo sapiens) [17] = biological target: Torsin-1A (Homo sapiens) (UniProt O14656); assay: torsin A binders from cell lysate, primary screen, small-molecule microarray, wild-type, 635/667 nm (AID 1149); details: COS7 hTOR1A-WT lysate, 635 nm fluorescence, higher = more signal
# Chain of Torsin-1A (Homo sapiens) (O14656 whole entry, looked up): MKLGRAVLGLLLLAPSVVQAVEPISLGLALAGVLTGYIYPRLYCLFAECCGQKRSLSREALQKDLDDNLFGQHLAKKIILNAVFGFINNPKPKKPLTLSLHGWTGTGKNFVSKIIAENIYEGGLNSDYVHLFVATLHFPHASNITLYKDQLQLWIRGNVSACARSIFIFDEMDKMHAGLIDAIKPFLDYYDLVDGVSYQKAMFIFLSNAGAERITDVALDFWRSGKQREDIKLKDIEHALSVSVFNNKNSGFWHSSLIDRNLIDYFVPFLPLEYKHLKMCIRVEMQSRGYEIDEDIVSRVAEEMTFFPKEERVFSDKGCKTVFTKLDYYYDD
# Torsin-1A (Homo sapiens) [18] = biological target: Torsin-1A (Homo sapiens) (UniProt O14656); assay: small-molecule binders of mutant TOR1A in lysate, primary screen, cell lysate, small-molecule microarray, COS7 lysate, 635/667 nm fluorescence (AID 1150); details: COS7 hTOR1A mutant lysate, 635 nm fluorescence, higher = more signal;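 further: score pools 667 nm emission and signal to noise measuring lysate protein binding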
# [19] = system: Sonic hedgehog protein (Shh); assay: small-molecule binders of Shh protein, primary screen, biochemical, small-molecule microarray, 635/667 nm fluorescence (AID 1151); details: small-molecule microarray binding, 635 nm fluorescence; higher = more signal;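 further: Shh protein binding to compounds spotted on small-molecule microarray slides; score combines spot fluorescence intensity with signal-to-noise across triplicate slides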
Structure (SMILES),composite z-score [1],composite z-score [2],composite z-score [3],composite z-score [4],composite z-score [5],composite z-score [6],z-score [7],composite z-score (Lefty1),composite z-score [8],z-score [9],composite z-score [10],z-score [11],z-score [12],z-score [13],z-score [14],composite z-score [15],composite z-score [16],composite z-score (Torsin-1A (Homo sapiens) [17]),composite z-score (Torsin-1A (Homo sapiens) [18]),composite z-score [19]
CCOC1=C2C(CN(S(=O)(=O)c3ccc(C)cc3)C2c2ccc(C)cc2)C2C(=O)N(c3ccccc3)C(=O)C2C1 (stereo not given),0.727,1.15,0.553,0.783,0.475,0.301,-0.368,0.535,0.4,1.09 (inactive),-0.069,-0.288 (inactive),-0.382 (inactive),-0.275 (inactive),0.804 (inactive),0.963,0.0906,-0.196,0.115,0.364
COc1ccc([Si](C)(C)[C@H]2[C@H](CC(=O)N3CCC[C@H]3CO)O[C@@]3(C(=O)N(Cc4cccc(N5C(=O)c6cccc7cccc5c67)c4)c4ccccc43)[C@@H]2C)cc1,0.874,0.614,0.209,0.94,1.17,0.7,1.57,1.52,0.571,-0.75 (inactive),1.08,-3.59 (inactive),0.346 (inactive),1.46 (inactive),1.16 (inactive),0.309,0.392,0.84,0.836,2.21
CC1CC/C=C\[C@H]2OC34C=CCN(C(C)(C)C)C(=O)[C@H]3N(CCCCCCO)C(=O)[C@@H]4C2C(=O)O1 (stereo not given in full),1.65,-0.572,-0.61,-0.988,-0.49,-0.635,0.699,-0.349,-0.872,-0.939 (inactive),-0.293,0.553 (inactive),0.0917 (inactive),0.74 (inactive),-0.21 (inactive),-0.727,-0.224,-0.67,-0.433,0.611
CCOC(=O)[C@H]1CC=C2CC1C(=O)N1CCC[C@@H]1[C@@H]2O[Si](C)(C)C(C)(C)C (stereo not given in full),-0.0289,-0.708,-0.173,-0.162,-0.878,-0.206,-0.158,0.449,-0.502,0.367 (inactive),-0.395,-6.23 (inactive),-0.451 (inactive),-0.776 (inactive),-0.661 (inactive),-1.49,-0.238,-0.55,-0.83,0.398
COc1ccc(COC2OC[C@]3(C)[C@H]4C5=C(CN3C(=O)OC(C)(C)C)[C@H](C)C(CO)C(CO)C5CC[C@@H]24)cc1 (stereo not given in full),1.08,1.19,0.649,0.968,0.535,-1.03,0.323,-0.209,0.831,1.52 (inactive),0.0447,-0.422 (inactive),0.669 (inactive),0.966 (inactive),1.99 (inactive),1.25,0.483,1.32,0.156,0.0407
C=C(COC)/C(=C/C[C@@H](OC(C)=O)c1ccc(CO)o1)c1cnc2ccccc2c1,0.562,1.14,-0.23,0.962,1.44,1.57,-0.482,1.46,1.04,-3.82 (inactive),0.387,-0.0797 (inactive),-1.14 (inactive),0.159 (inactive),-1.6 (inactive),1.3,0.147,0.797,0.73,2.1
C=CCC(OC(C)=O)[C@@H]1[C@@H](N(Cc2ccc(-c3cccc(C(F)(F)F)c3)o2)C(=O)c2ccc(-c3ccccc3)cc2)c2cc(OCCCO)ccc2N1C(=O)c1ccc(-c2ccccc2)cc1 (stereo not given in full),-0.674,-0.714,-0.045,-0.557,0.47,-0.0003,0.872,0.164,-0.0266,-0.277 (inactive),-0.0065,0.42 (inactive),0.103 (inactive),0.0176 (inactive),0.262 (inactive),0.0998,-0.0403,-0.0662,0.0093,0.32
COc1ccc(C#Cc2ccc3c(c2)[C@]2(C(=O)N3)[C@H](c3ccccc3OCCO)N3[C@H](c4ccccc4)[C@H](c4ccccc4)OC(=O)[C@H]3[C@@H]2C(=O)O)cc1,1.61,1.22,0.191,0.951,0.694,0.314,-2.59,1.15,1.28,-3.9 (inactive),0.535,-4.91 (inactive),-1.66 (inactive),-1.16 (inactive),4.03 (inactive),1.45,0.909,0.498,0.659,2.06
COCCOC(=O)N1C(=O)[C@@]2(c3cc(C#CCCO)ccc31)[C@H](C(=O)N1CCN(c3ncccn3)CC1)[C@H]1C(=O)O[C@H](c3ccccc3)[C@H](c3ccccc3)N1[C@@H]2c1ccccc1OCCO,0.475,1.23,0.868,0.972,1.35,0.821,-0.778,0.828,1.04,1.23 (inactive),0.0536,-2.42 (inactive),-0.173 (inactive),-0.698 (inactive),-0.228 (inactive),1.08,-0.0983,0.259,0.829,0.842
CCOc1cc(C(O)C2C=CC3C(=O)N(c4ccccc4)C(=O)C3N2Nc2ccccc2)ccc1O (stereo not given),1.3,1.19,1.54,0.896,0.608,-0.106,-0.0767,-0.231,0.471,-1.15 (inactive),-0.206,0.318 (inactive),-0.802 (inactive),2.15 (inactive),0.838 (inactive),0.0572,-0.128,-0.577,1.66,-0.14
NC(=O)[C@@H]1[C@H]2C(=O)O[C@H](c3ccccc3)[C@H](c3ccccc3)N2[C@H](c2ccc(O)cc2)[C@@]12C(=O)Nc1ccc(C#CC3(O)CCCCCC3)cc12,0.6,-0.239,-0.205,-0.819,-0.0584,-0.384,-1.06,-0.502,-0.0999,-0.869 (inactive),-0.277,-0.0907 (inactive),-0.269 (inactive),0.568 (inactive),-0.301 (inactive),-1.08,-0.148,0.398,1.1,-0.323
COCCOC(=O)N1C(=O)[C@@]2(c3cc(C#Cc4ccc(OC)cc4)ccc31)[C@H](c1ccccc1OCCO)N1[C@H](c3ccccc3)[C@H](c3ccccc3)OC(=O)[C@H]1[C@@H]2C(=O)N1CCN(c2ncccn2)CC1,2.12,1.18,0.863,-0.134,0.803,0.404,-1.18,0.361,0.816,-1.1 (inactive),0.418,-0.915 (inactive),-0.418 (inactive),-0.199 (inactive),0.298 (inactive),0.226,-0.0405,0.617,0.374,1.05
[N-]=[N+]=NCc1ccccc1[C@@H]1OC(c2ccc(OCCCO)cc2)=N[C@]1(CCS(=O)(=O)c1ccccc1)C(=O)NCc1ccccc1,1.82,1.21,0.878,0.964,1.47,1.37,-0.338,1.49,1.27,-0.375 (inactive),0.88,-1.86 (inactive),0.0656 (inactive),0.614 (inactive),-1.66 (inactive),1.09,1.09,0.248,0.467,1.4
COCC(=C=CC[C@@H](O)c1ccccc1OCCO)C[C@@H](O)c1cc(Cl)cc(Cl)c1O,0.819,1.23,0.14,0.867,1.24,1.21,-0.41,0.666,0.289,-1.02 (inactive),0.539,-1.54 (inactive),0.112 (inactive),15.6 (active),0.789 (inactive),0.394,-0.0112,1.66,1.04,2.07
CCCCC(O)C1C=CC2C(=O)N(c3ccccc3)C(=O)C2N1Nc1ccccc1F (stereo not given),1.35,1.11,0.527,0.924,0.347,-0.563,0.354,-0.0785,1.2,0.247 (inactive),0.182,0.615 (inactive),-0.571 (inactive),-0.143 (inactive),0.569 (inactive),2.09,0.297,0.31,0.129,-0.0688
CS(=O)(=O)CCOC(=O)C1=CC(CCCO)=CC(c2ccc(CN3CCCC3)cc2)N(Cc2cc3c(cc2Br)OCO3)C=C1C(=O)OCCS(C)(=O)=O (stereo not given),2.28,0.712,0.0113,0.971,0.694,0.382,3.39,0.666,0.914,-1.78 (inactive),0.592,-0.277 (inactive),0.814 (inactive),4.06 (inactive),-1.45 (inactive),1.5,0.229,2.09,2.13,0.404
CCc1oc(CC[C@@H](CO)NC(=O)NCCn2cc(C3(O)CCCCC3)nn2)c(C(=O)OC)c1C(=O)OC,2.48,0.687,-0.353,0.685,1.28,1.13,-0.0225,1.63,0.074,0.654 (inactive),0.209,-0.186 (inactive),0.73 (inactive),1.01 (inactive),1.01 (inactive),-0.0709,0.174,1.31,1.11,2.09
CC(=O)NCCCC[C@@H]1NC(=O)[C@@H]2C[C@H](C(=O)NCCCCN(C)C)[C@H](c3cccc(OCCO)c3)N2C1=O,0.605,-0.158,-0.208,-0.908,1.21,1.08,-0.446,0.471,-0.159,0.603 (inactive),-0.0339,0.344 (inactive),-0.269 (inactive),0.0043 (inactive),-0.874 (inactive),-0.451,-0.154,-1.28,0.0889,1.04
